Experimental data as given in PubChem BioAssay AID1159580 (chemical genetic matrix, 2015).
Screen size: about 5,500 compounds; about 2,000 (36%) were called active. Not shown: some 18% with an inconclusive outcome. Rule as the data show it: active = normalized growth mostly below about 0.91 (no sharp cut-off); inconclusive = no clear call, values can overlap the other calls; inactive = mostly above about 0.92. The list shows a part of the results.

Test: chemical genetic growth profiling, strain panel (AID 1159580);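 also: tested at 20 µM; growth read once vehicle control cultures reached saturation at 30 °C; 1 = growth at the plate median or of vehicle wells; lower values mean less growth of the strain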
Conditions: growth OD

Measured: normalized growth

NS(=O)(=O)c1cc2c(cc1C(F)(F)F)NC(Cc1ccccc1)NS2(=O)=O (centres undefined)
inactive: S. cerevisiae deletion strains, locus YJR066W, strain TOR1, hits give low values 0.949 | S. cerevisiae deletion strains, locus YKL009W, strain mrt4, hits give low values 0.983 | S. cerevisiae deletion strains, locus YKL068W, hits give low values 1 | S. cerevisiae deletion strains, locus YKL085W, strain MDH1 (second series), hits give low values 0.999 | S. cerevisiae deletion strains, locus YKL085W, strain MDH1, hits give low values 0.999 | S. cerevisiae deletion strains, locus YKL160W, strain elf1, hits give low values 0.977 | S. cerevisiae deletion strains, locus YKL190W, strain CNB1, hits give low values 1 | S. cerevisiae deletion strains, locus YKR001C, strain vps1, hits give low values 0.982 | S. cerevisiae deletion strains, locus YKR026C, strain gcn3, hits give low values 0.998 | S. cerevisiae deletion strains, locus YKR091W, strain srl3, hits give low values 0.982 | S. cerevisiae deletion strains, locus YLL001W, strain dnm1, hits give low values 0.981 | S. cerevisiae deletion strains, locus YLL026W, hits give low values 0.991 | S. cerevisiae deletion strains, locus YLL041C, strain sdh2, hits give low values 0.985 | S. cerevisiae deletion strains, locus YLR027C, strain aat2, hits give low values 0.985 | S. cerevisiae deletion strains, locus YLR039C, strain RIC1, hits give low values 1.04 | S. cerevisiae deletion strains, locus YLR058C, strain SHM2, hits give low values 1 | S. cerevisiae deletion strains, locus YLR102C, strain apc9, hits give low values 1.01 | S. cerevisiae deletion strains, locus YLR113W, strain HOG1, hits give low values 0.983 | S. cerevisiae deletion strains, locus YLR221C, strain rsa3, hits give low values 0.973 | S. cerevisiae deletion strains, locus YLR258W, strain gsy2, hits give low values 0.993 | S. cerevisiae deletion strains, locus YLR262C, strain YPT6 (second series), hits give low values 0.987 | S. cerevisiae deletion strains, locus YLR262C, strain YPT6, hits give low values 1.01 | S. cerevisiae deletion strains, locus YLR268W, strain sec22, hits give low values 0.999 | S. cerevisiae deletion strains, locus YLR320W, strain mms22, hits give low values 0.957 | S. cerevisiae deletion strains, locus YLR330W, strain CHS5, hits give low values 1.01 | S. cerevisiae deletion strains, locus YLR342W, strain FKS1 (second series), hits give low values 1.06 | S. cerevisiae deletion strains, locus YLR342W, strain FKS1, hits give low values 0.988 | S. cerevisiae deletion strains, locus YLR357W, strain rsc2, hits give low values 0.978 | S. cerevisiae deletion strains, locus YLR370C, strain arc18, hits give low values 0.983 | S. cerevisiae deletion strains, locus YLR371W, strain rom2, hits give low values 1.01 | S. cerevisiae deletion strains, locus YLR384C, strain iki3, hits give low values 0.986 | S. cerevisiae deletion strains, locus YLR418C, strain cdc73, hits give low values 1.01 | S. cerevisiae deletion strains, locus YML016C, strain PPZ1, hits give low values 1.01 | S. cerevisiae deletion strains, locus YML032C, strain rad52, hits give low values 0.983 | S. cerevisiae deletion strains, locus YML120C, strain ndi1, hits give low values 0.981 | S. cerevisiae deletion strains, locus YML124C, strain tub3, hits give low values 1 | S. cerevisiae deletion strains, locus YMR058W, strain fet3, hits give low values 0.97 | S. cerevisiae deletion strains, locus YMR078C, strain ctf18, hits give low values 1 | S. cerevisiae deletion strains, locus YMR125W, strain sto1, hits give low values 1.01 | S. cerevisiae deletion strains, locus YMR129W, hits give low values 0.992 | S. cerevisiae deletion strains, locus YMR205C, strain PFK2, hits give low values 0.978 | S. cerevisiae deletion strains, locus YMR223W, strain ubp8, hits give low values 1.02 | S. cerevisiae deletion strains, locus YMR231W, strain pep5, hits give low values 1 | S. cerevisiae deletion strains, locus YMR307W, strain GAS1, hits give low values 1.06 | S. cerevisiae deletion strains, locus YNL067W, strain RPL9B, hits give low values 0.985 | S. cerevisiae deletion strains, locus YNL071W, strain lat1, hits give low values 0.994 | S. cerevisiae deletion strains, locus YNL153C, strain GIM3, hits give low values 0.975 | S. cerevisiae deletion strains, locus YNL183C, strain NPR1, hits give low values 0.927 | S. cerevisiae deletion strains, locus YNL209W, strain ssb2, hits give low values 0.993 | S. cerevisiae deletion strains, locus YNL233W, strain BNI4, hits give low values 0.993 | S. cerevisiae deletion strains, locus YNL248C, strain rpa49, hits give low values 0.996 | S. cerevisiae deletion strains, locus YNL250W, strain rad50, hits give low values 1.01 | S. cerevisiae deletion strains, locus YNL271C, strain bni1, hits give low values 1.01 | S. cerevisiae deletion strains, locus YNL298W, strain CLA4, hits give low values 1.02 | S. cerevisiae deletion strains, locus YNL307C, strain MCK1, hits give low values 1.01 | S. cerevisiae deletion strains, locus YNL322C, strain KRE1 (second series), hits give low values 0.992 | S. cerevisiae deletion strains, locus YNR049C, strain mso1, hits give low values 0.986 | S. cerevisiae deletion strains, locus YNR052C, strain pop2, hits give low values 1.01 | S. cerevisiae deletion strains, locus YOL006C, strain TOP1, hits give low values 0.953 | S. cerevisiae deletion strains, locus YOL012C, strain htz1 0.78 | S. cerevisiae deletion strains, locus YOL147C, strain pex11, hits give low values 1.01 | S. cerevisiae deletion strains, locus YOR001W, strain rrp6, hits give low values 0.997 | S. cerevisiae deletion strains, locus YOR061W, strain CKA2, hits give low values 1 | S. cerevisiae deletion strains, locus YOR069W, strain VPS5, hits give low values 1.01 | S. cerevisiae deletion strains, locus YOR070C, strain gyp1, hits give low values 0.999 | S. cerevisiae deletion strains, locus YOR080W, strain dia2, hits give low values 0.982 | S. cerevisiae deletion strains, locus YOR083W, strain WHI5, hits give low values 0.969 | S. cerevisiae deletion strains, locus YOR106W, strain vam3, hits give low values 0.958 | S. cerevisiae deletion strains, locus YOR136W, strain idh2, hits give low values 0.992 | S. cerevisiae deletion strains, locus YOR144C, strain elg1, hits give low values 0.998 | S. cerevisiae deletion strains, locus YOR184W, strain ser1, hits give low values 0.998 | S. cerevisiae deletion strains, locus YOR231W, strain MKK1, hits give low values 0.987 | S. cerevisiae deletion strains, locus YOR265W, strain rbl2, hits give low values 0.988 | S. cerevisiae deletion strains, locus YOR270C, strain vph1, hits give low values 0.956 | S. cerevisiae deletion strains, locus YOR290C, strain snf2, hits give low values 0.964 | S. cerevisiae deletion strains, locus YOR316C, strain cot1, hits give low values 1.01 | S. cerevisiae deletion strains, locus YPL051W, strain arl3, hits give low values 0.998 | S. cerevisiae deletion strains, locus YPL055C, strain LGE1, hits give low values 0.934 | S. cerevisiae deletion strains, locus YPL078C, strain atp4, hits give low values 0.988 | S. cerevisiae deletion strains, locus YPL106C, strain sse1, hits give low values 0.952 | S. cerevisiae deletion strains, locus YPL240C, strain hsp82, hits give low values 0.998 | S. cerevisiae deletion strains, locus YPL241C, strain CIN2, hits give low values 1.01 | S. cerevisiae deletion strains, locus YPL256C, strain CLN2, hits give low values 0.976 | S. cerevisiae deletion strains, locus YPR119W, strain clb2, hits give low values 1.01 | S. cerevisiae deletion strains, locus YPR141C, strain kar3, hits give low values 1.01 | S. cerevisiae deletion strains, locus YPR163C, strain tif3, hits give low values 1.01 | S. cerevisiae deletion strains, locus YPR167C, strain met16, hits give low values 1.01 | S. cerevisiae deletion strains, strain wtn01, hits give low values 1.01 | S. cerevisiae strains, strain wild type, hits give low values 1
